Results published in PubChem BioAssay AID504607 (Sanford-Burnham Center for Chemical Genomics, 2011).
In all, about 6,200 compounds went through this assay and about 4,800 (77%) were called active.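 The calls were made as follows: active = mean inhibition at 8 µM reaching about 37%, which flags the compound as non-specific (limit read from the data); inactive = the rest.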 The set was probably picked from earlier hits. The list is a sample of the results.

Test: full-length luciferase signal inhibition, confirmation, counter-screen for Mdm2/MdmX interaction inhibitor project, cell-based, single concentration, SaOS-2 (AID 504607);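 also: p53-null SaOS-2 cells with luciferase driven by a doxycycline-inducible promoter; compound on cells about two nights before reading with doxycycline added after day one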
Details: SaOS-2 full-length luciferase counterscreen, luminescence; at 8 µM; hits give high values
In the case of `O=[N+]([O-])c1ccc(Oc2ccc(F)cc2Br)c2ccncc12`, the inhibition is reported as 16% (inactive).
In the case of `Cc1ccc(OCCOCCOc2ccc(Br)cc2/C=N\NC(=O)c2ccncc2)cc1`, the inhibition is reported as 45.5% (active).
For `Cc1ccc2nc(-c3ccncc3)cc(C(=O)Nc3ccc4c(c3)OCCO4)c2c1`, the inhibition was 44.2% (active).
In the case of `CC(=O)Oc1c(C(=O)c2nnc(C)o2)c(=O)n(Cc2ccccc2)c2ccccc12`, the inhibition is reported as 36.5% (active).
For `COc1ccccc1N1CCN(C(=O)c2cc(=O)c3cc(C)cc(C)c3o2)CC1`, the inhibition was 101% (active).
For `COc1ccc(/C=C/C(=O)c2ccc(NS(=O)(=O)c3ccc(C)cc3)cc2)cc1O`, the inhibition was 65.2% (active).
With `Cc1cccc(-n2ncc(Cl)c(Cl)c2=O)c1` the inhibition was 0.23% (inactive).
In the case of `Cc1cc(C(=O)COc2ccccc2[N+](=O)[O-])c(C)n1-c1cccc(S(=O)(=O)N2CCOCC2)c1`, the inhibition is reported as 89.8% (active).
With `Nc1nonc1-c1nc2ccccc2n1Cc1ccc(F)cc1` the inhibition was 71.9% (active).
With `COc1ccccc1-n1nnnc1S(=O)(=O)Cc1ccc(Cl)cc1` the inhibition was 52.1% (active).
In the case of `CN(c1ccc2nc3ccccc3c(=O)n2n1)C1CCCCC1`, the inhibition is reported as 27.7% (inactive).
For `COC(=O)Cc1[nH]n(-c2nc3ccccc3s2)c(=O)c1C(C)=Nc1ccc(OC)cc1`, the inhibition was 26.2% (inactive).
With `Oc1cccc(/C=N/Nc2ccc(Cl)nn2)c1O` the inhibition was 45.7% (active).
With `C[C@@H]1C[C@@H]2O[C@H]2/C=C\C=C\C(=O)Cc2c(Cl)c(O)cc(O)c2C(=O)O1` the inhibition was 33.8% (inactive).
For `Oc1c(CN2CCN(c3ccc(F)cc3)CC2)cc(Cl)c2cccnc12`, the inhibition was 25.7% (inactive).
In the case of `Cc1cc(CNC(=O)c2cccc([N+](=O)[O-])c2)c2ccccc2n1`, the inhibition is reported as 41.5% (active).
For `CC(C)n1cnc2c(Nc3cccc(Cl)c3)nc(N(CCO)CCCO)nc21`, the inhibition was 47.6% (active).
With `CCc1ccc2c(c1)C1(NN=C(c3ccccc3)S1)C(=O)N2` (configuration not stated) the inhibition was 40.3% (active).
For `N/C(=N\OC(=O)c1ccc2c(c1)OCO2)c1ccc(Br)cc1`, the inhibition was 137% (active).
With `CCCCNC(=O)C(C)N(CCN(C)C)C(=O)CCCCCN1C(=O)NC(c2ccc(Cl)cc2)C(C(=O)OCc2ccccc2)=C1C` (configuration not stated) the inhibition was 27.8% (inactive).
With `c1ccc2c(c1)CSc1sccc1C2=C1CCNCC1` the inhibition was 44.8% (active).
With `O=c1oc2ccccc2cc1-c1cn(-c2ccccc2)c(=S)[nH]1` the inhibition was 38.4% (active).
For `COc1cc(NC(=O)c2ccccc2NS(=O)(=O)c2ccc(Cl)s2)cc(OC)c1`, the inhibition was 40.5% (active).
For `O=[N+]([O-])c1ccccc1S(=O)(=O)Nc1cccc2cccnc12`, the inhibition was 56.4% (active).
In the case of `CCN(CC)c1ccc(/C=N/NC(=O)c2cnccn2)c(O)c1`, the inhibition is reported as 37.9% (active).
In the case of `CCOC(=O)Nc1ccc2c(c1)N(C(=O)CCCl)c1ccccc1[S@]2=O`, the inhibition is reported as 54% (active).
For `OCCCNc1nccc(-c2cc(Nc3cccc(Cl)c3)ncn2)n1`, the inhibition was 53.2% (active).
With `COc1cc(NC(=O)c2cncc(-c3ccc(C#N)cc3)c2)cc(C(=O)Nc2cccc(C(F)(F)F)c2)c1` the inhibition was 21.1% (inactive).
For `COc1cccc2sc(NNC(=O)c3nc4ccccc4s3)nc12`, the inhibition was 68.2% (active).
In the case of `Cc1ccccc1C(CC(=O)c1cccs1)C(C#N)C#N` (configuration not stated), the inhibition is reported as 45.1% (active).
For `CCc1ccc(CNC(=O)C2CCN(c3nnc(C)c4c(C)n(-c5ccc(C)cc5)nc34)CC2)cc1`, the inhibition was 23.7% (inactive).
For `COc1cc(/C=N/NC(=O)Nc2ccccc2)ccc1OCCOc1ccccc1C`, the inhibition was 62.6% (active).
In the case of `NC(=O)c1sc2nc3c(c(-c4ccccc4)c2c1N)CCC3`, the inhibition is reported as 43.5% (active).
With `COc1ccc(Nc2ncnc3ccc(Br)cc23)c(OC)c1` the inhibition was 24.3% (inactive).
In the case of `CCOc1cc(C(=O)N2CCc3cc(OC)c(OC)cc3C2)ccc1OC(F)F`, the inhibition is reported as 86.4% (active).
In the case of `CN(NC(=O)c1ccccc1F)c1nc(C(F)(F)F)nc2ccccc12`, the inhibition is reported as 63.5% (active).
For `COC(=O)c1sc(-c2ccc(C(C)(C)C)cc2)cc1NC(=O)/C=C/C(=O)O`, the inhibition was 55.9% (active).
In the case of `COC(=O)c1c(NC(=O)COc2ccc(Cl)cc2Cl)sc2c1CC(C)(C)NC2(C)C`, the inhibition is reported as 3.07% (inactive).
In the case of `CC[C@]1(O)C[C@@H]2CN(CCc3c([nH]c4ccccc34)[C@@](C(=O)OC)(c3cc4c(cc3OC)N(C)[C@H]3[C@@](O)(C(=O)OC)[C@H](OC(C)=O)[C@]5(CC)C=CCN6CC[C@]43[C@@H]65)C2)C1`, the inhibition is reported as 94.7% (active).
For `CCN1CCN(CCNC(=O)c2ccc(/C=C3/Sc4ccccc4N(Cc4cccc(C)c4)C3=O)cc2)CC1`, the inhibition was 27.6% (inactive).
In the case of `CN(c1ccccc1)S(=O)(=O)c1cc(C(=O)N2CCN(c3ncccn3)CC2)ccc1Cl`, the inhibition is reported as 83.9% (active).
With `Cc1cc(NC(=O)/C=C/C(=O)N(c2ccccc2C)C(C(=O)NC2CCCC2)c2ccc(F)cc2)no1` (configuration not stated) the inhibition was 28.7% (inactive).
In the case of `O=C(CCNC(=O)c1ccc(Cl)cc1)NC1CCCc2ccccc21` (configuration not stated), the inhibition is reported as 54.4% (active).
With `COc1ccc(-c2nn(C)c(=O)c3ccccc23)cc1NC(=O)COc1ccccc1` the inhibition was 53.5% (active).
With `C=CCSc1nsc(NC(=O)Nc2cccc(C(C)=O)c2)n1` the inhibition was 21.9% (inactive).
With `O=[N+]([O-])c1c(NCCO)cc(Sc2nc3ccccc3s2)c2nonc12` the inhibition was 50.4% (active).
For `CSc1nnc(NC(=O)c2nc(S(=O)(=O)Cc3ccc(C)cc3)ncc2Cl)s1`, the inhibition was 49.9% (active).
With `CC[C@]1(C(=O)OC)[C@H]2C(=O)N(Cc3ccccc3)C(=O)[C@H]2[C@H]2CN=C(SCc3ccc(C#N)cc3)N21` the inhibition was 54.6% (active).
With `COc1ccc(Cc2nnc(N/N=C/c3ccccc3O)[nH]c2=O)cc1OC` the inhibition was 38.6% (active).
In the case of `COc1cccc(-c2sc3ccc(OC)cc3c2-c2ccc(OCCN3CCCCC3)cc2)c1`, the inhibition is reported as 32.7% (inactive).
With `Oc1ccc(/C=N/Nc2nc(-c3ccccc3F)nc3ccccc23)c(O)c1` the inhibition was 31% (inactive).
With `COc1cccc2cc(C(N)=O)/c(=N\NC(=O)c3ccccc3)oc12` the inhibition was 137% (active).
With `O=C(/C=C/c1ccc(OCc2c(F)cccc2Cl)cc1)N1CCOCC1` the inhibition was 27.7% (inactive).
In the case of `Cc1cc(C(=O)COC(=O)CNC(=O)c2ccc(F)cc2)c(C)n1Cc1ccco1`, the inhibition is reported as 98.9% (active).
In the case of `O=C(Cn1nnc(-c2ccccc2)n1)N/N=C/c1ccc(-c2ccc(Cl)cc2)o1`, the inhibition is reported as 106% (active).
For `CC1CN(C(=O)CCC(=O)NCCCN2CCC(Cc3ccccc3)CC2)c2cc(Cl)ccc2O1` (configuration not stated), the inhibition was 40.4% (active).
In the case of `COc1ccc2[nH]c(=O)c(CN(Cc3cccnc3)S(=O)(=O)c3ccccc3F)cc2c1`, the inhibition is reported as 56.2% (active).
In the case of `CCN1/C(=C\c2ccc3ccccc3[n+]2CC)Sc2cc(C)ccc21`, the inhibition is reported as 25% (inactive).
For `O=C(Nc1ccc2c(c1)OCCO2)C1CCCC1`, the inhibition was 88.1% (active).
For `C[C@@H](NC(=O)OC(C)(C)C)c1nnc(S(=O)(=O)Cc2ccccc2)o1`, the inhibition was 24.9% (inactive).
With `O=C(COc1ccccc1F)Nc1nc(-c2ccccn2)cs1` the inhibition was 47.2% (active).
For `Fc1ccccc1/C=C1\CCCC2=C1Nc1ncnn1C2c1ccccc1F` (configuration not stated), the inhibition was 3.26% (inactive).
In the case of `O=C(NNc1ccccc1Cl)C(O)(c1cccc(C(F)(F)F)c1)c1cccc(C(F)(F)F)c1`, the inhibition is reported as 87.9% (active).
For `FC(F)(F)c1ccc(CN2C[C@@H]3C(c4ccccc4)C4(c5ccccc5)CC3(C4)[C@H]2c2ccccc2)cc1` (some centres not stated), the inhibition was 27.2% (inactive).
For `Cc1ccnc(NC(=O)C2CCN(S(=O)(=O)c3c(C)c(C)cc(C)c3C)CC2)c1`, the inhibition was 46% (active).
For `O=C(NCC1CCCO1)c1cc2c([nH]c3ccccc32)c(-c2ccc(F)cc2)n1` (configuration not stated), the inhibition was 74.8% (active).
In the case of `COc1cccc(/C=N/Nc2cc(C)nc(-c3ccccc3O)n2)c1O`, the inhibition is reported as 55.6% (active).
For `O=C(Nc1ccc(Cl)cc1)Nc1nnc(/C=C/c2ccccc2)s1`, the inhibition was 75.8% (active).
With `O=C1/C(=C/c2ccc(F)cc2)SC(=S)N1CCCC(=O)N1CCCCC1CCO` (configuration not stated) the inhibition was 23.7% (inactive).
For `CCN(CC)c1ccc(/C=N/Nc2nc(C)cc(C)n2)c(O)c1`, the inhibition was 38.6% (active).
In the case of `Oc1ccc(Br)cc1/C=N/Nc1ccccn1`, the inhibition is reported as 20% (inactive).
In the case of `Cc1ccc(-c2nc3ccccc3[nH]2)cc1NC(=O)c1sc2ccccc2c1Cl`, the inhibition is reported as 18.5% (inactive).
In the case of `COc1ccc(CNC(=O)C(c2ccc(O)cc2)N(Cc2ccco2)C(=O)c2snc(C(N)=O)c2N)cc1` (configuration not stated), the inhibition is reported as 88.8% (active).
In the case of `O=C(NC(Nc1nc2ccc([N+](=O)[O-])cc2s1)(C(F)(F)F)C(F)(F)F)c1ccccc1`, the inhibition is reported as 8.11% (inactive).
For `Cc1ccccc1NC(=O)CSc1nc2ccc(Nc3nc(N4CCOCC4)nc(N4CCOCC4)n3)cc2s1`, the inhibition was 81.4% (active).
For `COc1cc2c(cc1OC)C(C)N(S(=O)(=O)c1cnc(Cl)c(Cl)c1)CC2` (configuration not stated), the inhibition was 45.3% (active).
With `Cc1ccc(C(=O)N/C(=C/c2ccc(-c3cccc([N+](=O)[O-])c3)o2)C(=O)NCCCN(C)C)cc1` the inhibition was 44.1% (active).
For `Cc1c(Cl)c([N+](=O)[O-])nn1Cc1ccc(C(=O)N/N=C\c2cc(Cl)ccc2O)o1`, the inhibition was 32.4% (inactive).
For `Cn1nc(-c2ccccc2)c(CSc2cccc(Cl)c2)c1Cl`, the inhibition was 51.5% (active).
For `CNC[C@H](CC1CCCCC1)NC[C@H](NCCC1CCCC1)[C@H](C)O`, the inhibition was 30.2% (inactive).
For `COc1cccc(CNC(=O)c2nnn(CC(=O)Nc3cc(Cl)ccc3C)c2N)c1`, the inhibition was 47.8% (active).
In the case of `O=C(NC(=S)Nc1ccc2oc(=O)ccc2c1)c1ccc(-c2cccc(Cl)c2Cl)o1`, the inhibition is reported as 68.2% (active).
With `COC(=O)CCNc1ccc2c(c1)OCCO2` the inhibition was 51.5% (active).
In the case of `O=C(/C=C/Sc1ncn[nH]1)c1ccc(Cl)cc1`, the inhibition is reported as 51% (active).
For `Cc1ccc(C2CC(=O)NC(SCC(=O)OCc3ccccc3)=C2C#N)o1` (configuration not stated), the inhibition was 55.9% (active).
In the case of `COc1ccc(-c2cc(C(F)(F)F)nc(S(C)(=O)=O)n2)cc1OC`, the inhibition is reported as 24.3% (inactive).
For `COc1ccc(CCn2c(=N)c(C(=O)NCC3CCCO3)cc3c(=O)n4cccc(C)c4nc32)cc1OC` (configuration not stated), the inhibition was 54% (active).
